# Data reported in PubChem BioAssay (NCATS).
# Inconclusive results are not listed. Values without a mark were called inactive. Calls of active or inactive are those of the source. Calls come from the whole dose curve; as a rule, active = well fitted inhibition curve with a large enough effect; inconclusive = small, poorly fitted or top-dose-only effect; inactive = flat fitted curve, though single readings scatter.
# Biological target: Calcium and integrin-binding protein 1 (Homo sapiens) (UniProt Q99828)
# Sequence (Q99828 whole entry, looked up): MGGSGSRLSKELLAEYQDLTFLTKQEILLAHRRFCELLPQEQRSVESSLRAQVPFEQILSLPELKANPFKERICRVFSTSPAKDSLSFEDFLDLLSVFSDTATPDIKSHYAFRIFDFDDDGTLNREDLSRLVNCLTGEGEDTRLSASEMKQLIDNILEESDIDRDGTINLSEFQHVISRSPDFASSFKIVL
# Experiment: Primary qHTS for Identification of Calcium Integrin Binding Protein 1 (CIB1) Competitor (AID 1508620);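 note: GST tagged CIB1 binding a fluorescein labelled alphaIIb integrin peptide tracer; top concentration of the series differs between compounds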
# Details: CIB1-GST / FITC-alphaIIb peptide fluorescence polarization; series mostly up to 114 µM; activity change, negative = inhibition: at the top concentration
# Method in brief: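 CIB1-GST (1 uM final) and compound incubated 15 min at room temperature before adding FITC-alphaIIb peptide tracer (100 nM final). Competition for binding read by fluorescence polarization (ex 480, em 540) after another 15 min at room temperature.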
# % is set by controls: 0 for no effect and ±100 for the full control effect.
Structure (SMILES),"activity change, negative = inhibition",Potency
COC(=O)c1ccccc1-c1ccc(/C=c2\sc3nc4cc(Br)cnc4n3c2=O)o1,82.8%,–
CCOc1ccc(C(C)CNC(=O)c2cc3sccc3n2Cc2ccccc2)cc1OCC (stereo not given),8.61%,–
O=C(O)c1ccc(-c2nn3c(=O)cc(N4CCNCC4)nc3s2)cc1,-0.465%,–
COc1ccc(OC)c(-c2nnc3n2N=C(c2ccccc2OC)CS3)c1,7.1%,–
COc1ccc(NC(=O)Nc2ccc(-c3nc4ccccc4[nH]3)cc2)cc1OC,-17.5%,–
COc1cccc(NC(=S)N2CCN(c3ccccc3C(F)(F)F)CC2)n1,-3.06%,–
Cc1ccc(OCCn2c(CCNC(=O)c3cccc(Cl)c3)nc3ccccc32)cc1,1.18%,–
O=[S+]([O-])(c1ccc2ncsc2c1)N1CCN([S+](=O)([O-])c2c(F)cccc2F)CC1,6.26%,–
O=C1CCc2cc(S(=O)(=O)Nc3ccc(Cl)c(Cl)c3)ccc2N1,-11.3%,–
O=C1CCCC2=C1C(c1ccccc1C(F)(F)F)N=C(Nc1nc3ccccc3o1)N2 (stereo not given),0.358%,–
COc1ccc(-c2nc3cccc(OC)c3c(=O)n2Cc2ccccc2)cc1COc1ccc(NC(C)=O)cc1,-10.5%,–
Oc1c(C(Nc2ccccn2)c2ccccc2)cc(Cl)c2cccnc12 (stereo not given),–,inactive
NC(=O)C1CCN(c2nc(-c3ccccc3-c3ccccc3)cs2)CC1,-0.431%,–
N#Cc1c(-c2ccccc2C(F)(F)F)nc2ccccc2c1NCc1ccc(-c2ccnc(C(F)(F)F)c2)cc1,12.6%,–
COc1ccc(C(=O)N(Cc2ccco2)Cc2ccco2)c(O)c1,-13.2%,–
Cc1nnc(-c2cnn(C)c2N)n1CCc1cccs1,-7.12%,–
O=[S+]([O-])(c1ccc2nsnc2c1)N1CCN([S+](=O)([O-])c2c(F)cccc2F)CC1,-6.1%,–
O=C(O)c1ccc(O)c2ncc(N3CCCN(CCCc4ccncc4)CC3)cc12,-7.37%,–
O=C(O)c1ccc(O)c2ncc(N3CC(N4CCOCC4)C3)cc12,-9.04%,–
O=C(O)c1ccc2c(c1)C(=O)N([C@H](Cc1ccc(-c3ccccc3)cc1)C(=O)O)C2=O,-10.2%,–

Structure (SMILES),"activity change, negative = inhibition",Potency
Cc1cc2c(s1)c1cnn(Cc3cc(F)c(Cl)cc3Cl)c(=O)c1n2C,-2.19%,–
COc1ccc(C(=O)OCC#CCSc2nnc(-c3cccc4ccccc34)o2)cc1,-0.271%,–
COc1ccc(C2=Nn3c(nnc3-c3ccccc3Cl)SC2)cc1OC1CCOC1 (stereo not given),-1.02%,–
CNc1sc(-c2cccc3ccccc23)nc1C(=O)OC,-6.81%,–
CC(Nc1nc(-c2ccccc2C(F)(F)F)nc2ccccc12)c1ccc(-c2ccccc2)cc1 (stereo not given),-3.47%,–
CN(c1ccccc1)c1ccc(CNc2nn3c(=O)c4ccccc4nc3s2)cc1,6.4%,–
Cc1ccc(-c2ccc(=O)n(CC(=O)N(C)[C@@H](C)c3ccccc3)n2)cc1,-4.83%,–
O=C(CNC(=O)c1ccc2n[nH]nc2c1)OC(C(=O)Nc1cc(C(F)(F)F)ccc1Cl)c1ccccc1 (stereo not given),-8.92%,–
O=S(=O)(c1ccc2c(c1)OCCO2)N1CCN(S(=O)(=O)c2ccc3nc(Cl)c(Cl)nc3c2)CC1,-7.19%,–
Oc1ccc(CCc2ccccc2)c2cccnc12,-7.25%,–
Cc1ccc(S(=O)(=O)NC(N)=NCCC[C@@H](N)C(=O)Nc2cc(C(F)(F)F)ccc2Cl)cc1,-4.65%,–
Cc1sc(NC(=O)Cc2ccc3c(c2)OCO3)nc1-c1ccc2c(c1)CCN2C(=O)c1ccccc1F,8.9%,–
COc1ccc(C2Nc3ccccc3C(=O)N2CCO)cc1COc1c(C)cc(NC(C)=O)cc1C (stereo not given),0.838%,–
Cc1cc(C)nc(NC(=S)N2CCN(C3=Nc4ccccc4Oc4ccccc43)CC2)c1,-7.85%,–
NC(=O)C[C@H](N)C(=O)Nc1ccc(Cl)cc1C(=O)c1ccc[nH]1,-4.86%,–
NC(=O)c1ccc(-c2noc(-c3ccccc3F)n2)cc1,1.67%,–
Oc1cc(NCc2ccc(Cl)cc2)cc2cccnc12,0.389%,–
Cc1ccsc1CNc1ncnc2ccc(-c3c(C)noc3C)cc12,0.78%,–
COc1ccc(C2=Nn3c(nnc3-c3ccccc3O)SC2)c(OC)c1,-1.79%,–
N#Cc1cc(NC(=O)Nc2nnc(-c3ccncc3)s2)ccc1Br,-2.24%,–
